Experimental data from patent US20040171041, “Preparation and use of single-stranded transcription substrates for synthesis of transcription products corresponding to target sequences” (published 2004).

target: T1, mini-vRNAP (N4 virion RNA polymerase transcriptionally active domain, His-tagged) (Bacteriophage N4, UniProt Q859P9 SEQ:38-1143); assay: filter; further one order of magnitude reduction versus -2 pairing; settings: tags: N-terminal His6 (pBAD B leader); hairpin, extended stem; ssDNA; [NONE]
T1 sequence: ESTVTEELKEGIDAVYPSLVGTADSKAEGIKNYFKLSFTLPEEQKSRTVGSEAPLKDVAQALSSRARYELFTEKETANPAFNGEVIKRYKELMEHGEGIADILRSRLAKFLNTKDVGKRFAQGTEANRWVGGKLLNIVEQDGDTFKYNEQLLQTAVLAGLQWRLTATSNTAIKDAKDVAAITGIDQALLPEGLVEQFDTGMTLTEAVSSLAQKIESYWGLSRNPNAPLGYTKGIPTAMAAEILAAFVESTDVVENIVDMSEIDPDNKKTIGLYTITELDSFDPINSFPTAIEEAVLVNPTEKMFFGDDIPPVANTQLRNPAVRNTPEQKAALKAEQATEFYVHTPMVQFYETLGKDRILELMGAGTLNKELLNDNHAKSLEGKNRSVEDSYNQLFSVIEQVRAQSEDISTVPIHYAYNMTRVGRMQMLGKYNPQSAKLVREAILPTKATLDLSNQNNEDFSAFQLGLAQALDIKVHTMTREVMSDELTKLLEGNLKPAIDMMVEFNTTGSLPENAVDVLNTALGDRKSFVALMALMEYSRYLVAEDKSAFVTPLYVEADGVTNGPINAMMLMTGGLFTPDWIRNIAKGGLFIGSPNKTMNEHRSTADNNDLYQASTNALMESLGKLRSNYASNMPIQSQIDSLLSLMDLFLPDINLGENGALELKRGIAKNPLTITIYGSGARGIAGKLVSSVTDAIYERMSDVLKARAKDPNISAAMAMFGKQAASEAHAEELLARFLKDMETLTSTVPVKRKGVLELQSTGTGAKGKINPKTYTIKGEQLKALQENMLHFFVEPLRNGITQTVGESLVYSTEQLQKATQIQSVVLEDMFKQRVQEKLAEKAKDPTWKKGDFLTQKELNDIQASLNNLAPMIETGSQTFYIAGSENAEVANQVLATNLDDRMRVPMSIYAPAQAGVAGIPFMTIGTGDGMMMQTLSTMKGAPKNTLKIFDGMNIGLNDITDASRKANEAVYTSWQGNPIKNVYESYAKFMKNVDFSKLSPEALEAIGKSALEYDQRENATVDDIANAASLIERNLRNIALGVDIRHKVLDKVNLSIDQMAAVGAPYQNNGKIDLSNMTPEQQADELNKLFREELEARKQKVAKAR
From the text: To study the sequence determinants of promoter binding, 20 base-long promoter oligonucleotides, containing the wild-type vRNAP promoter P2 sequence and substituted at every position with a single 5-Iodo-dU, were used. Whenever substitutions were made in the stem, the corresponding pairing base was changed to A. These oligonucleotides were ³²P end-labeled and used to determine the enzyme's affinity for promoter DNAs by a filter binding assay and the ability to crosslink to mini-vRNAP upon UV irradiation at 320 nm.
The effect of changes in the stem length of the hairpin on the ability of mini-vRNAP to bind P2 promoter DNA was analyzed. […] The stem can be shortened by two base pairs without change in the binding affinity. […] No binding is observed if one more nucleotide is removed and the loop cannot form.

Row | Sequence | binding signal [fold lower affinity]
1 | TCCAAAAGAAGCGGAGCTTCTTTTG | ~1000
